Drawing on the OligoGym collection, this text covers sensor-assay potency score (higher = more potent) for 22 sequences.
Further: reference of the scale not given here.

The target of this test is GALE. Kind of test: pooled miR-30 sensor sort-seq; sequence = guide strand. The settings on record: shRNA.
Regarding TACTTTTTGAAGAGACGCTGTA, the sensor-assay potency score (higher = more potent) was -0.402. In the case of TGAAATAGCGCAGCAGCACTGC, the sensor-assay potency score (higher = more potent) is -0.836. On to TTCCCGTACACAGTGGCTGAGC, for which the sensor-assay potency score (higher = more potent) is -0.834. For the sequence AACACCAGGTTCTTCACCCCGT, the sensor-assay potency score (higher = more potent) was -0.43. In the case of TACACAGTGGCTGAGCTGCTGA, the sensor-assay potency score (higher = more potent) was -1.04.

Take TTTATTTTTAAATACTTTGGAA: the sensor-assay potency score (higher = more potent) was -0.203. With TACTTTGGAAAGCTCTTTCAGA, the sensor-assay potency score (higher = more potent) is -0.275. In the case of TTGTACGGGATCTTCTTCCCAG, the sensor-assay potency score (higher = more potent) was 0.364.

Take AATAGCGCAGCAGCACTGCGTT: the sensor-assay potency score (higher = more potent) is -1.17. Regarding ATCCTCACACATCCTGTCCAGC, the sensor-assay potency score (higher = more potent) is -0.56. The figure for TGAAGAACTTGGACTTGCCGTA is -0.185; for TCACACATCCTGTCCAGCCCTA it is -0.0923. TCTGTGTCATAGTCATTGCCAA: the sensor-assay potency score (higher = more potent) was -0.861.

Regarding TTTTGAAGAGACGCTGTAGGGC, the sensor-assay potency score (higher = more potent) worked out at 0.205. With TCGATGAAGAACTTGGACTTGC, the sensor-assay potency score (higher = more potent) was -0.0111. The figure for TTCCTCGATGAAGAACTTGGAC is -0.651. As to TGGATGACCGCCATAAAGCTGT, the sensor-assay potency score (higher = more potent) was -0.62. The figure for TCTGTAATAATCCAGAGGCTTC is -1.35; for TAAGGCTGCAATGTGGCCCTTG it is 0.223.

Consider TTCCAAGTCTTGTCTGCCTGGC, for which the sensor-assay potency score (higher = more potent) is -0.133. As to ATGAAGAACTTGGACTTGCCGT, the sensor-assay potency score (higher = more potent) is -1.09.

On to TCAAACTCCACAGAGCGGCCTG, for which the sensor-assay potency score (higher = more potent) was -0.0381.
